# Compounds with a hit are over-represented: about 2.4% of the library has one in this group of screens.
# POLI inh: blocks human DNA polymerase iota activity; actives 1% (n = 390,000); AID 588590; Q9UNA4; Potency, µM (doses to about 115 µM), actives largely listed as inhibitors; Pol iota fluorescent replication assay, 10 min
#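 Pol iota at 10 nM preincubated 15 min with compounds at room temperature; reaction started with fluorescent substrate, 50 nM final. Fluorescence read kinetically at 0 and 10 min; buffer-only wells as negative control.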
# WRN inhibitor: WRN helicase (human) inhibition; Q14191; actives 0.46% (n = 360,000); AID 651768; Potency, µM (titrated, usually from 114 µM), actives largely listed as inhibitors; WRN helicase unwinding, fluorescent forked duplex, kinetic; further: nearly all actives have a fitted effect of over 55% in size
#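 Fluorescence dequenching readout, ex 525 nm/em 598 nm, kinetic mode: forked duplex DNA (100 nM final) with adjacent fluorophore and quencher unwound by WRN (20 nM final) with 2 mM ATP. Compound preincubation 15 min, room temperature.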
# POLB inh: blocks human DNA polymerase beta activity; Pol beta primer extension/strand displacement, fluorescence kinetic; Potency, µM (titrated, usually from 114 µM), usual class: inhibitors; actives 1.3% (n = 340,000); AID 485314
#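 Homogeneous kinetic assay of primer extension and strand displacement by 10 nM Pol beta, preincubated 15 min at room temperature with compound before 50 nM substrate (final) was added. Read at 0 and 10 min; four-parameter Hill fit.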
# Pol eta inh-1: blocks human DNA polymerase eta activity; Q9Y253; recombinant Pol eta, fluorescent DNA replication assay; Potency, µM (top dose mostly 114 µM), most hits filed as inhibitors; actives 1.2% (n = 390,000); AID 588591
#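 Pol eta (10 nM) was preincubated with compounds for 15 min at room temperature, after which fluorescent replication substrate (50 nM final) was added to start the reaction. Fluorescence was read kinetically at 0 and 10 min.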
# FEN1 inh: blocks human flap endonuclease 1. AID 588795. actives 0.35% (n = 390,000). Potency, µM (doses to about 114 µM), actives largely listed as inhibitors. P39748. Recombinant FEN1 flap cleavage, fluorescence, 15 min; further: nearly all actives have a fitted effect of over 65% in size
#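 FEN1 at 10 nM preincubated with compounds 15 min at room temperature, then flap DNA substrate added at 50 nM final. Signal read at 0 and 15 min; concentration-response fitted with four-parameter Hill equation.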
# Pol kappa inh-1: blocks human DNA polymerase kappa activity; Potency, µM (titrated, usually from 107 µM), usual class: inhibitors; purified Pol kappa, fluorescent DNA synthesis assay, 10 min; actives 0.53% (n = 400,000); Q9UBT6; AID 588579
# Target sequence (Q9UBT6 whole entry, looked up): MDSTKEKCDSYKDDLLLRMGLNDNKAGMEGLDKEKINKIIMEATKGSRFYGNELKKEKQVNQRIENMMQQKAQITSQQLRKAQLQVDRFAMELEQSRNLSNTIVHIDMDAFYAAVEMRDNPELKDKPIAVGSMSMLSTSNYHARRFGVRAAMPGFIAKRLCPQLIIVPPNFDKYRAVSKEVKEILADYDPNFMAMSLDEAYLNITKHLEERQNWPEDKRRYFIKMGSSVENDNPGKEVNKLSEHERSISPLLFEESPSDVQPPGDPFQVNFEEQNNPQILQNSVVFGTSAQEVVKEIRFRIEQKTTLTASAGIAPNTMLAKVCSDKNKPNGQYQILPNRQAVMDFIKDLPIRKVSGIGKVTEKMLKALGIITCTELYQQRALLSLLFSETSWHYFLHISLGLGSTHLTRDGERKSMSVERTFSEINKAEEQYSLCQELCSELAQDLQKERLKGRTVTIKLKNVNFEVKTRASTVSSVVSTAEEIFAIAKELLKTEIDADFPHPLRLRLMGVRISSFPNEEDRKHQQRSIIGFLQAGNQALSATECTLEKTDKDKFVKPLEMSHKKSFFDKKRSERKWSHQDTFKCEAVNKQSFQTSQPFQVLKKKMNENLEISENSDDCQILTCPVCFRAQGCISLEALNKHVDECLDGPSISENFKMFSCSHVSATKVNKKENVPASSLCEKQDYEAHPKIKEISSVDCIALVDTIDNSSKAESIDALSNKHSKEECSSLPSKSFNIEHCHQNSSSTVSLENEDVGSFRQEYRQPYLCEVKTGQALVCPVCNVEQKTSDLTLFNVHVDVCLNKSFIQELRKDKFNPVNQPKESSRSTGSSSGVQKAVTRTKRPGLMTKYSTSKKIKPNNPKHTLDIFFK
#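 Activity was followed as the change in fluorescence between reads at 0 and 10 min after starting the reaction with 50 nM substrate. Beforehand, 10 nM polymerase had been preincubated with compound for 15 min at room temperature.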
# GALK inh confirm: confirmation of human galactokinase (GALK) inhibitors | shares compounds with Pol eta inh-1 | purified GALK, Kinase-Glo ATP depletion luminescence | Potency, µM (titrated, usually from 115 µM), hits mostly inhibitors | actives 70% (n = 150) | AID 2015
# Redox cycling: generates H2O2 by redox cycling, flagging GALK artifacts; shares compounds with Pol eta inh-1; Phenol red-HRP H2O2 redox cycling, absorbance 600 nm; Potency, µM (doses to about 115 µM), hits mostly inhibitors; actives 40% (n = 150); AID 2035
# HEK293 viability: HEK-293 cytotoxicity, GALK inhibitor secondary; shares compounds with Pol eta inh-1; HEK-293 viability, ATP luminescence (CellTiter-Glo), 24/48 h; Potency, µM (series often up to 46.1 µM), most hits filed as inhibitors; actives 10% (n = 170)
# Pol kappa inh-2: Pol kappa (human) inhibition, cherry-pick confirmation; shares compounds with Pol eta inh-1; AID 720501; actives 76% (n = 920); Potency, µM, actives largely listed as inhibitors; purified Pol-kappa, fluorescent strand-displacement substrate
# Pol eta inh-2: confirmation of human DNA polymerase eta inhibitors; shares compounds with Pol eta inh-1; Pol eta primer extension, TAMRA/BHQ fluorescence, 10 min; Potency, µM, most hits filed as inhibitors; actives 64% (n = 2,600)
# Numbers stand for hits; i = inactive; ? = inconclusive; nt = no result given; [ ] = dose if it differs, or a comment. The call rests on the fitted dose curve; in most records, active means well fitted curve in the direction sought with a large enough effect; inconclusive means small, poorly fitted or top-dose-only effect, or another doubt; inactive means no such curve, though single readings can be large; an effect the other way counts as inactive or inconclusive.
SMILES,POLI inh,WRN inhibitor,POLB inh,Pol eta inh-1,FEN1 inh,Pol kappa inh-1,Pol eta inh-2,others
CCCc1cc(=O)oc2cc(OCC(=O)NC(Cc3c[nH]c4ccc(O)cc34)C(=O)O)c(Cl)cc12 (stereo unspecified),?,i,i,39.8µM,i,?,?,
COc1ccc(NC(=O)CCCn2nc(C)c3c(C)n(-c4ccccc4)nc3c2=O)cc1OC,i,i,i,i,i,i,nt,
Oc1c(Br)cc(C=Nc2ccc3nc(-c4ccccc4)[nH]c3c2)c(O)c1Br,?,?,?,14.1µM,39.8µM,50.1µM,30.1,Pol kappa inh-2=9.47
CNCC(=O)c1c[nH]c2ccccc12,i,nt,nt,nt,i,i,nt,
O=S(=O)(c1ccccc1)N1CCC2(CC1)CN(c1ccccn1)C2,nt,nt,nt,nt,nt,i,nt,
COc1ccc(C=NNc2ccc([N+](=O)[O-])cc2S(=O)(=O)Nc2ccccc2C(=O)O)cc1OC,i,?,nt,35.5µM,?,i,?,
CN(C)c1ccc(NC(=O)Cn2c(SCc3ccc(F)cc3)nc3ccncc32)cc1,i,nt,i,i,i,i,nt,
CCCCCCCCCCCCCCCCOC(=O)N1CCN(/[N+]([O-])=N/Oc2ccc([N+](=O)[O-])cc2[N+](C)=O)CC1,?,nt,nt,nt,i,i,nt,
O=C1C=C(c2ccc(C(=O)O)cc2)C[C@@H](c2ccc3c(c2)OCO3)C1,?,i[11.6 µM],nt,?,i,i,?,
Cn1nnnc1SCC1=C(C(=O)O)N2C(=O)C(NC(=O)Cn3nc(C(F)F)cc3C3CC3)C2SC1 (stereo unspecified),35µM,i[11.6 µM],18µM,20µM,i,?,?,
O=C1C(Cl)=C(N2CCC(C(=O)O)CC2)C(=O)c2ccccc21,?,i,?,10µM,i,i,nt,GALK inh confirm=29.8µM;Redox cycling=37.5µM;HEK293 viability=i
CC1=C(C#N)C(=O)NC(=O)/C1=C\c1ccc(-c2cc(C)c(C)cc2[N+](=O)[O-])o1,?,?,?,?,i,?,?,Pol kappa inh-2=?
CC1(C)CC(=O)C2=C(C1)NC(Nc1nc3ccccc3o1)=NC21CCCC1,i,i,i,i,i,i,nt,GALK inh confirm=?;Redox cycling=i;HEK293 viability=i
Cc1cc(O)c(CN(C)C)c2c1C(=O)/C(=C/c1ccco1)O2,?,i[11.6 µM],i,11µM,?,i,54,Pol kappa inh-2=34
O=c1[nH][nH]c2cc(=O)n(-c3ccc(Cl)cc3)nc12,?,?,?,?,i,79µM,?,Pol kappa inh-2=17
O=C(CNC(=O)c1ccccc1)OCC(=O)c1cccc2ccccc12,?,nt,nt,nt,i,i,nt,
COc1ccc(-c2c(C(F)(F)F)[nH]n3c(=O)cc(-c4ccccc4)nc23)cc1,i,i,i,89.1µM,i,i,?,
Cc1ccc(S(=O)(=O)Nc2cc(=O)[nH]c(SCC(=O)Nc3ccccc3Cl)n2)cc1,i,i,?,i,i,i,nt,
Cc1ccc(S(=O)(=O)N2[C@@H](c3ccc(C(C)(C)C)cc3)C(C(=O)O)=CC[C@H]2c2ccc(C(C)C)cc2)cc1,?,56.2µM,nt,39.8µM,?,?,53.6,Pol kappa inh-2=75.2
N#CC1=C(N)Oc2n[nH]c(-c3ccccc3)c2C1c1cccnc1 (stereo unspecified),?,i,i,i,i,i,nt,
O=C(Nc1ccc(Br)cc1Cl)c1cnccn1,?,?,i,39.8µM,i,i,75.7,
CC1(OC(=O)CCc2ccccc2)C(=O)C=C2C=C3CCCN3C=C2C1=O (stereo unspecified),13µM,i[11.6 µM],45µM,45µM,i,?,?,
NC(=O)C1CC2(NC(=O)NC2=O)c2cc(F)ccc2O1 (stereo unspecified),nt,nt,nt,nt,nt,i[19.4 µM],nt,
Cc1ccc(NC(=O)CN2CCN(C(=O)c3ccco3)CC2)cc1,i,i,i,i,i,i,nt,
COc1cc(/C=C2/C(=O)NN(c3ccc(C)c(Cl)c3)C2=O)cc([N+](=O)[O-])c1O,i,?,35.5µM,28.2µM,?,i,84.9,
SMILES,POLI inh,WRN inhibitor,POLB inh,Pol eta inh-1,FEN1 inh,Pol kappa inh-1,Pol eta inh-2,others
CCS(=O)(=O)C1=NSC2=NC(=O)/C(=C\c3ccc(OS(=O)(=O)c4ccccc4)c(OC)c3)C(=N)N21,i,i,?,39.8µM,i,i,nt,GALK inh confirm=47.3µM;Redox cycling=i;HEK293 viability=i
O=C(N/N=C/C=C/c1ccco1)c1cnccn1,?,i,i,?,i,i,nt,
COc1ccc(-c2nn3c(-c4cc(C)[nH]n4)nnc3s2)cc1,i,nt,nt,nt,i,i,nt,
COc1cc(/C=C2/C(=O)NN(c3cccc(C)c3)C2=O)cc([N+](=O)[O-])c1O,?,i[11.6 µM],?,22.4µM,i,?,?,
COc1cc(/C=C2\SC(=S)N(NS(=O)(=O)c3ccc(C)cc3)C2=O)cc(OC)c1OC,i,i,i,i,i,i,nt,
COc1ccc(/C=C/C(=O)NC(=S)Nc2ccc(S(=O)(=O)Nc3ccc(OC)nn3)cc2)cc1,i,i,i,56.2µM,i,i,?,
COc1cccc(-c2coc3c(C)c4oc(=O)c(CCC(=O)O)c(C)c4cc23)c1,?,?,?,50µM,?,i,48,
C[C@@H]1C(=O)O[C@H]2[C@H](O)[C@@]34[C@H]5CC(C(C)(C)C)[C@]36[C@H](OC(=O)[C@H]6O)O[C@]4(C(=O)O5)[C@@]12O (stereo partly specified),nt,nt,nt,nt,nt,i,nt,
Cc1c(C(=O)N2CCCC2)oc2ccc(Br)cc12,?,i[11.6 µM],?,50µM,i,i,?,
Cn1c2ccccc2c2cc(/C=N/NC(=O)c3cc(O)cc(O)c3)ccc21,28.2µM,?,89.1µM,22.4µM,39.8µM,?,53.6,Pol kappa inh-2=47.4
Nc1c(C=C2C=CC(=O)C=C2)c(=O)nc2sc(CC(=O)N3CCCCC3)nn12,?,i,i,40µM,i,i,76,
CCC(=O)O[C@@H](OP(=O)(CCCCc1ccccc1)CC(=O)N1C[C@H](C2CCCCC2)C[C@H]1C(=O)O)C(C)C (stereo partly specified),nt,nt,nt,nt,nt,i[19.4 µM],nt,
CNC(=S)NCCCCc1cnc[nH]1,nt,nt,nt,nt,nt,i,nt,
S=C(NCCCc1cnc[nH]1)NCCCN(Cc1ccc(Cl)cc1)c1ccc(Br)cc1,i,nt,nt,nt,?,i,nt,
CO/N=C(/C(=O)N[C@@H]1C(=O)N2C(C(=O)O)=C(CSc3cnns3)CS[C@H]12)c1csc(N)n1,nt,nt,nt,nt,nt,i[19.4 µM],nt,
CSc1ccc(/C=C2\CCn3c2nc2cc(C(=O)O)ccc2c3=O)cc1,i,i[11.6 µM],i,50.1µM,?,i,?,
O=C(NN=C1CCCC1)c1cccc(O)c1,i,i,i,i,i,i,nt,
Cc1ccc(NC(=O)c2cc3c([nH]c2=O)CC(C)(C)CC3=O)cc1,?,nt,nt,nt,i,i,nt,
CCS(=O)(=O)C1=NN2C(=N)/C(=C\c3ccc(OS(=O)(=O)c4ccccc4)cc3)C(=O)N=C2S1,?,i,?,44.7µM,i,i,nt,GALK inh confirm=37.5µM;Redox cycling=i;HEK293 viability=i

# Screens as filed in PubChem BioAssay.
